According to the OligoGym collection:

Molecular target: PEAR1
Experiment: pooled miR-30 sensor sort-seq; sequence = guide strand
Details: shRNA
Further: reference of the scale not given here.

| Sequence | sensor-assay potency score (higher = more potent) |
| --- | --- |
| TAGTAGTGACTGTAGCTCGGAG | -0.228 |
| TTTCACATGAGCAGCGTGCAGA | -0.314 |
| TTGCTGTAGCTATAGCTGTAGC | -1.31 |
| TAGCTATAGCTGTAGCTTCGGT | -1.04 |
| TTCATCTCCATGTAGCTGCTCT | 0.0491 |
| ATTGCTGTAGCTATAGCTGTAG | -0.261 |
| TCTGGCATGACATACTCGGAGC | -0.939 |
| TCCATGTAGCTGCTCTCCCGGG | -1.66 |
| TTGCCTTTTTGCCAGTGCCGAT | -1.65 |
| TTGGTGGTGGTAGTGAAGCTTT | -1.22 |
| TAGCAGGTCCCGTTCGAGGGGT | -0.75 |
| TATAGCTGTAGCTTCGGTCCAG | 0.0436 |

Molecular target: PEBP1
Experiment: as above
Details: shRNA

| Sequence | sensor-assay potency score (higher = more potent) |
| --- | --- |
| TAAACCAGCCAGACATAGCGGT | -0.718 |
| TAAAATCACATTGTGTACCATT | -0.719 |
| TTTGATCAAAACATAAATCAGA | -0.67 |
| ATACATGCAACACTGAACTGGG | 0.364 |
| TAACACGTGCCAGCCACCGGGG | -1.45 |
| TATTATACATGCAACACTGAAC | -0.804 |
| TATACATGCAACACTGAACTGG | 0.186 |
| TGCTCTATCACTGTAGACCTGG | 0.029 |
| TTTCTTTTTTACATTCTGGGTT | 0.0306 |
| TTCTTTTTTACATTCTGGGTTG | -0.707 |
| TATCACTGTAGACCTGGTCTTT | -0.444 |
| TAATCGGAGAGGACTGTGCCAC | -0.276 |

Molecular target: PECR
Experiment: as above
Details: shRNA

| Sequence | sensor-assay potency score (higher = more potent) |
| --- | --- |
| TTTGACAACAGAAAGGTCCCCT | 0.815 |
| TCTGGGAATAAATAACTCCAGG | -1.4 |
| TTCCATACCAACTATAAGCTTT | -0.179 |
| TTGATCCGTATTCCACTGCAGG | -0.697 |
| TATGGGAATGACTCGTGCCTGC | -0.624 |
| TAGTTCTCCACAGCAGTCTGGG | -0.504 |
| TTCAATCTCTCCAACTTACGGG | 0.0068 |
| TAAACTGCTTTGCACATGTAGA | -1.07 |
| TTCATCTTTTTGACAACAGAAA | -1.6 |
| TAGAACTGATGTGTTCAGCAGG | -0.616 |
| TTAAAGGTCTCCTTCATCTTTT | -0.272 |
| TCAATCTCTCCAACTTACGGGA | -0.32 |

Molecular target: PEG10
Experiment: as above
Details: shRNA

| Sequence | sensor-assay potency score (higher = more potent) |
| --- | --- |
| TTGATCTCTTCAGAGAGCTCGT | 0.178 |
| TGCAATGTGAGGCAACACCAGC | -1.84 |
| TTGTGCATCAGGTAGTGGGAGC | -1.26 |
| TAGTTGTGCATCAGGTAGTGGG | -0.718 |
